Experimental data from ChEMBL document CHEMBL3433997, “St. Jude Leishmania screening dataset” (2016).

Experiments:
Format in all cases: functional
[1] = target: Solute carrier family 2, facilitated glucose transporter member 1 (Homo sapiens) (UniProt P11166); assay: ST_JUDE_LEISH: Cytotoxicity at 2uM final concentration against transgenic Leishmania Mexicana promastigotes LmGLUT1 that are glucose transport deficient and complemented with the human glucose transporter GLUT1. Activity is measured by DNA content using SYBR green in vitro
Chain of Solute carrier family 2, facilitated glucose transporter member 1 (Homo sapiens) (P11166 whole entry): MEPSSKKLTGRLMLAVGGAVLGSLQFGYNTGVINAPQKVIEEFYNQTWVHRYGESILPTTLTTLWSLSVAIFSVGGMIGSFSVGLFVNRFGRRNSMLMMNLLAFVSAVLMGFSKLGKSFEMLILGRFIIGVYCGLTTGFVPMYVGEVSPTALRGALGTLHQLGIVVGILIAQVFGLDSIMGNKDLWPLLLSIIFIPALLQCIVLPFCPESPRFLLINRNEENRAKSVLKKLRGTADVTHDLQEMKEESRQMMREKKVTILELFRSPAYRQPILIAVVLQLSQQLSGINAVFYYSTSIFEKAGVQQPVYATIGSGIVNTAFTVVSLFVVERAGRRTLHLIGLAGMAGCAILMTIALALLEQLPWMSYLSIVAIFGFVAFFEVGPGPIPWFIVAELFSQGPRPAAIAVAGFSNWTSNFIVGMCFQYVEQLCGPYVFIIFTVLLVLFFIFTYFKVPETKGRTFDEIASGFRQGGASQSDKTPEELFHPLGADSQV

[2] = target: Hexose transporter 1 (Plasmodium falciparum) (UniProt O97467); assay: ST_JUDE_LEISH: Cytotoxicity at 2uM final concentration against transgenic Leishmania Mexicana promastigotes LmPfHT that are glucose transport deficient and complemented with the Plasmodium falciparum hexose transporter. Activity is measured by DNA content using SYBR green in vitro
[3] = target: Glucose transporter (Leishmania mexicana) (UniProt O61059); assay: ST_JUDE_LEISH: Cytotoxicity at 2uM final concentration against transgenic Leishmania Mexicana promastigotes LmGT2 that are glucose transport deficient and complemented with the L. Mexicana glucose transporter 2. Activity is measured by DNA content using SYBR green in vitro

Row | SMILES | inhibition [1] [%] | inhibition [2] [%] | inhibition [3] [%]
1 | CCOc1cc2ncnc(Nc3ccc(OCc4c(F)cccc4F)c(OC)c3)c2cc1OCC | 4.53 | 2.29 | 0.2
2 | O=C(Nc1cccc(Cl)c1)N[C@H]1CCN(Cc2ccc(OCCCN3CCCCC3)cc2)C1 | 9.4 | 9.12 | 8.16
3 | O=C(Nc1cccc(-c2csc(-c3ccccc3)n2)c1)c1cccs1 | 2.64 | 2.57 | 0.7
4 | CC(CN(C)C)C(=O)Nc1cccc(-c2ccc(-c3nc4cc(F)ccc4[nH]3)s2)c1 (stereo unspecified) | 3.85 | 2.55 | 4.47
5 | CCCc1ccccc1OCC(O)CN(C1CCCC1)C1CCCC1 (stereo unspecified) | 6.36 | 6.68 | 5.96
6 | COC(=O)c1cccc(CNCc2cccc(-c3cccc(-c4nc5ccccc5[nH]4)c3)c2)c1 | 1.94 | 3.05 | 2.93
7 | Fc1ccc2[nH]c(-c3ccc(-c4ccc(CNCCc5ccncc5)cc4)s3)nc2c1 | 5.54 | 4.96 | 7.86
8 | COc1ccc(S(=O)(=O)NC2CCN(c3cc(C)nc(Nc4cccc(C#N)c4)n3)CC2)cc1 | 4.31 | 1.33 | 0.61
9 | O=C(/C=C/c1ccc(C(F)(F)F)cc1)NCCCCCN1CCN(C(=O)Nc2ccc(Cl)c(Cl)c2)CC1 | 0.91 | 2.31 | -0.42
10 | COc1ccc(NC(=O)/C=C/c2ccccc2Cl)cc1OCCN1CCC(Cc2cc3ccccc3[nH]2)CC1 | 3.32 | 1.85 | -2.57
11 | O=C1CCCN1CCCNCc1cccc(-c2cccc(-c3nc4cc(C(F)(F)F)ccc4[nH]3)c2)c1 | 4.47 | 3.94 | 4.37
12 | COc1cccc(C2=CC(C)(C)Oc3cc(OCCN(C)C)ccc32)c1 | 0.35 | -3.47 | 4.3
